Holding throughout (set-up): scale not given: direction of the effect not stated beside the values
The target in assay [1] is Protein translocase subunit SecA (Escherichia coli (strain K12)) (UniProt P10408). The assay is described as follows: Assay to Identify E. coli SecA ATPase Inhibitors. In kind it is functional. The settings on record: 30 µM.
For assay [2], the target named is T1, Ubiquitin-activating enzyme e1, putative (Leishmania donovani (strain BPK282A1)) (UniProt E9BSI1).
T1 sequence (whole entry): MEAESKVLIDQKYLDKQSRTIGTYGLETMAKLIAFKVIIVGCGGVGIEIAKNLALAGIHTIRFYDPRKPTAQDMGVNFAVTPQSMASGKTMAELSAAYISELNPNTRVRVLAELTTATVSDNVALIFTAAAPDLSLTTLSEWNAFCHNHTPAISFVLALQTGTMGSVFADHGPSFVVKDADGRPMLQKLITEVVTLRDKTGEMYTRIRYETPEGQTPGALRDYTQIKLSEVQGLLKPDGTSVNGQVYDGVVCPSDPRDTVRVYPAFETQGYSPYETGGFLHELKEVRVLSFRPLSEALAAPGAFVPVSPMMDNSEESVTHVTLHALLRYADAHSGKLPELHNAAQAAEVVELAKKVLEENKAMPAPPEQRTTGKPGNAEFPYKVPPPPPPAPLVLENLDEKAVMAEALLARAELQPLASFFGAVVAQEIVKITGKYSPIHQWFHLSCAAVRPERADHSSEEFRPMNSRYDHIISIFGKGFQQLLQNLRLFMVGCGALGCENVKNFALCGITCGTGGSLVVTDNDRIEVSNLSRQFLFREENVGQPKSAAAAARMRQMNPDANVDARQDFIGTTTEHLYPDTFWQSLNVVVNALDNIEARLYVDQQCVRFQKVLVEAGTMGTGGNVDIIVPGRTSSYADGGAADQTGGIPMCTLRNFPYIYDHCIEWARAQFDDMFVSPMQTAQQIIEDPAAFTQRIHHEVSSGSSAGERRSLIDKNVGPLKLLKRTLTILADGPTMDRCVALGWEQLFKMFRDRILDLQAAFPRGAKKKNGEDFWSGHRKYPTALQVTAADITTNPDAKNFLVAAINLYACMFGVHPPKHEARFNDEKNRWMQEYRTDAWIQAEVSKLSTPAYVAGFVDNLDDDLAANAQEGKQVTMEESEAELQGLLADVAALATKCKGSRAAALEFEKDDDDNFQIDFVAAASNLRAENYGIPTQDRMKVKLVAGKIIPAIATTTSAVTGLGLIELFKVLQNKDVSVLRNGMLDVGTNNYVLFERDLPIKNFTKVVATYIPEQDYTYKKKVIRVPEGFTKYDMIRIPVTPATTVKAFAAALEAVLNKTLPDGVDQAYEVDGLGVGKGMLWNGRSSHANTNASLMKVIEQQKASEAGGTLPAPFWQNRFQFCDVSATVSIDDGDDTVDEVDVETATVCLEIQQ
Briefly: Leishmania donovani Ubiquitin Activating Enzyme (LdE1). Conditions: 30 µM. In kind it is functional.

Assay [3] addresses T2, Aspartate--tRNA(Asp/Asn) ligase (Mycobacterium tuberculosis (strain ATCC 25618 / H37Rv)) (UniProt P9WFW3).
T2 sequence (whole entry): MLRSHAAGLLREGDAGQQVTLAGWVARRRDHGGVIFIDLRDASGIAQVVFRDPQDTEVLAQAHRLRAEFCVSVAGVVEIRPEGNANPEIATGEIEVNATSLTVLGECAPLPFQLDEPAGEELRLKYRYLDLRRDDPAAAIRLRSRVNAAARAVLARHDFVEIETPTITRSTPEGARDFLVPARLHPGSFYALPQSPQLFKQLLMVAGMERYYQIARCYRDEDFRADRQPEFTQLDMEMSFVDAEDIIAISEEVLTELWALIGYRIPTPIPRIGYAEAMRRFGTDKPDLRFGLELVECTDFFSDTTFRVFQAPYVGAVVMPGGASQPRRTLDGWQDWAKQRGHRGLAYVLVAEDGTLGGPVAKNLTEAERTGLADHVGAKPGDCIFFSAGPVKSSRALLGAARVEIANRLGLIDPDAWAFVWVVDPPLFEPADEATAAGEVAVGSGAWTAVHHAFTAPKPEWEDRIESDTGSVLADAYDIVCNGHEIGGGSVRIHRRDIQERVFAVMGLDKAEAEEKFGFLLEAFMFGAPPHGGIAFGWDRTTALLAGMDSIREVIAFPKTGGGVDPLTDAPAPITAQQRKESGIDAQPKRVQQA
Briefly: Assay for Asp RNA synthetase-1 from Mycobacterium tuberculosis. In kind it is functional. Conditions: 30 µM.

In assay [4] the target is AMP-activated protein kinase, AMPK (Homo sapiens) (UniProt P54646+O43741+P54619+Q9UGJ0+Q9Y478+Q13131+Q9UGI9). The assay is described as follows: AMP-dependent Kinase enzyme assay. An in vitro enzyme assay that detects ADP turnover that is directly proportional to AMPK activity. This uses naive AMPK that is activated during the assay with MK-8722. The class given is functional. Conditions: 30 µM.

In assay [5] the target is Sialic acid-binding Ig-like lectin 9 (Homo sapiens) (UniProt Q9Y336). Briefly: Hs-Siglec9 ALPHAscreen SOP 20170721. The settings on record: 10 µM. (Alpha assays give light when donor and acceptor beads are brought close together.)
Chain of Sialic acid-binding Ig-like lectin 9 (Homo sapiens) (Q9Y336 whole entry): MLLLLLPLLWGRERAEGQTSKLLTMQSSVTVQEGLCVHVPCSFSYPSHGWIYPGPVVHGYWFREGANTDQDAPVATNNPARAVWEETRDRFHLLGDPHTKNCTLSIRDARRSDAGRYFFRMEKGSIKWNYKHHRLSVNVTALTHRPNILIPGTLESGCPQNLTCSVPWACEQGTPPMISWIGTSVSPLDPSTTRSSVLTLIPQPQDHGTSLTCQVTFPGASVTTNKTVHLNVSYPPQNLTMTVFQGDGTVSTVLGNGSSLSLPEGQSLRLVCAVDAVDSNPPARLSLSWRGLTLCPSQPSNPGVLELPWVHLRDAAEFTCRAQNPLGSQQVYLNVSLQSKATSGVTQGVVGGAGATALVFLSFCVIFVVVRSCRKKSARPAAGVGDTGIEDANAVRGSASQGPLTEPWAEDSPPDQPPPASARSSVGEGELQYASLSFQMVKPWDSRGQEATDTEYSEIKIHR
The next assay has as its system Trypanosoma cruzi. Briefly: Trypanosoma cruzi phosphomannomutase and mannose-1-phosphate guanylyltransferase assay. In kind it is functional. The settings on record: 10 µM.
For assay [6], the target named is T3, Arginase-2, mitochondrial (Homo sapiens) (UniProt P78540).
T3 sequence (whole entry): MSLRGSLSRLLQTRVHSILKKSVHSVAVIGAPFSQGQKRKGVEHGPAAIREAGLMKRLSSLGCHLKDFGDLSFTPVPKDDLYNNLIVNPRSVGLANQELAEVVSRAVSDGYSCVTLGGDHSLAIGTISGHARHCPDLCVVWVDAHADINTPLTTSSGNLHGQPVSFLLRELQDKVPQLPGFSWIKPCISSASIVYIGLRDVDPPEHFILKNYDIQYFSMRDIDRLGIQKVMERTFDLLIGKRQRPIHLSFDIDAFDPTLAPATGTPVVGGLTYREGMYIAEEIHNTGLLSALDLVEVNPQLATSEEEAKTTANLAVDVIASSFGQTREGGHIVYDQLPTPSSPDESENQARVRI
The assay is described as follows: in vitro enzyme assay to detect the production of urea directly proportional to the activity of Arginase II. Further: in the data most compounds retested in dose-response had high values. Conditions: 33.3 µM. In kind it is functional.

Assay [7] has as its target T4, Proteasome subunit beta (Trypanosoma cruzi) (UniProt O96673).
T4 sequence (whole entry): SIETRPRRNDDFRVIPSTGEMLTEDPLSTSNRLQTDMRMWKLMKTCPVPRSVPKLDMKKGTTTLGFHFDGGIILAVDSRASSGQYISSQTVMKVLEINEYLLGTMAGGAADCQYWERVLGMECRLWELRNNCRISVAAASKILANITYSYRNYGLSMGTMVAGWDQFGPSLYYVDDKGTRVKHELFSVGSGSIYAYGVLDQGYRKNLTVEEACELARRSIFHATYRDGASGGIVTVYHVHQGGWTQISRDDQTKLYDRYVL
Briefly: Trypanosoma cruzi proteasome chymotrypsin-like activity (TcProtChymo) assay. Further: in the data most compounds retested in dose-response had high values. The settings on record: 9.37 µM. The class given is functional.

The species named for the next assay is Homo sapiens. The assay is described as follows: To identify inhibition of the IFN signalling (Jak-Stat) pathway via expression of an eGFP reporter gene under the control of an IFN-stimulated response element (ISRE) containing MxA promoter. Conditions: 30 µM. In kind it is functional. For orientation: Reporter assays use an easily measured gene product as a stand-in for the process of interest.

In assay [8] the target is Shiga toxin 2 (Escherichia coli O157:H7) (UniProt P09385+P09386). The assay is described as follows: E. coli 0.157:H7 Shiga Toxin SOP - stx2 screening assay. In kind it is functional. Conditions: 30 µM.
In assay [9] the target is T5, Tyrosyl-tRNA synthetase, putative (Trypanosoma cruzi (strain CL Brener)) (UniProt Q4DSP6).
T5 sequence (whole entry): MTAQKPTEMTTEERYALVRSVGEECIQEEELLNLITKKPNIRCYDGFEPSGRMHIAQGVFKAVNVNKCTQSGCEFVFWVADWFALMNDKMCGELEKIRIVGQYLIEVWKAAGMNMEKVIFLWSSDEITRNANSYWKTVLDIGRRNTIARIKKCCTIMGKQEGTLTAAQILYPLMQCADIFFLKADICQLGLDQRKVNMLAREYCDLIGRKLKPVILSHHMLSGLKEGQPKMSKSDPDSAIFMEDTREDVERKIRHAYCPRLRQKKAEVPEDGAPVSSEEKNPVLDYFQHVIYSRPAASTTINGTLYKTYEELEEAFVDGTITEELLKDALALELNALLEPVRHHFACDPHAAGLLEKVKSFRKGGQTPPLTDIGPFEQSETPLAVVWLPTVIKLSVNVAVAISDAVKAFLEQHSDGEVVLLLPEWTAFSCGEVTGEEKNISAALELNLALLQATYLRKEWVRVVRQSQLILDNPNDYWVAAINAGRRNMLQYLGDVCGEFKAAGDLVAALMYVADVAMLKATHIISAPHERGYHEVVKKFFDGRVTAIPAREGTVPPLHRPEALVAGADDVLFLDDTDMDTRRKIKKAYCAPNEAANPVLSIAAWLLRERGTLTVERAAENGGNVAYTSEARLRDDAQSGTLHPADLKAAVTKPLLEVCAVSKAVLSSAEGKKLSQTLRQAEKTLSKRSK
The assay is described as follows: Trypanosoma cruzi tyrosyl tRNA synthetase (TcYRS) _High Tyrosine SOP. Further: in the data most compounds retested in dose-response had high values. In kind it is functional. Conditions: 30 µM.

Assay [10] has as its target T5, Tyrosyl-tRNA synthetase, putative (Trypanosoma cruzi (strain CL Brener)). Briefly: Trypanosoma cruzi tyrosyl tRNA synthetase (TcYRS) SOP. The class given is functional. The settings on record: 30 µM.
The target of assay [11] is Chromo domain-containing protein 1 (Saccharomyces cerevisiae (strain ATCC 204508 / S288c) (Baker's yeast)) (UniProt P32657). The assay is described as follows: ScCHD-1 Enzyme Inhibition Assay. Further: in the data most compounds retested in dose-response had high values. In kind it is functional. Conditions: 30 µM.
Chain of Chromo domain-containing protein 1 (Saccharomyces cerevisiae (strain ATCC 204508 / S288c) (Baker's yeast)) (P32657 whole entry, the tested form may be a part): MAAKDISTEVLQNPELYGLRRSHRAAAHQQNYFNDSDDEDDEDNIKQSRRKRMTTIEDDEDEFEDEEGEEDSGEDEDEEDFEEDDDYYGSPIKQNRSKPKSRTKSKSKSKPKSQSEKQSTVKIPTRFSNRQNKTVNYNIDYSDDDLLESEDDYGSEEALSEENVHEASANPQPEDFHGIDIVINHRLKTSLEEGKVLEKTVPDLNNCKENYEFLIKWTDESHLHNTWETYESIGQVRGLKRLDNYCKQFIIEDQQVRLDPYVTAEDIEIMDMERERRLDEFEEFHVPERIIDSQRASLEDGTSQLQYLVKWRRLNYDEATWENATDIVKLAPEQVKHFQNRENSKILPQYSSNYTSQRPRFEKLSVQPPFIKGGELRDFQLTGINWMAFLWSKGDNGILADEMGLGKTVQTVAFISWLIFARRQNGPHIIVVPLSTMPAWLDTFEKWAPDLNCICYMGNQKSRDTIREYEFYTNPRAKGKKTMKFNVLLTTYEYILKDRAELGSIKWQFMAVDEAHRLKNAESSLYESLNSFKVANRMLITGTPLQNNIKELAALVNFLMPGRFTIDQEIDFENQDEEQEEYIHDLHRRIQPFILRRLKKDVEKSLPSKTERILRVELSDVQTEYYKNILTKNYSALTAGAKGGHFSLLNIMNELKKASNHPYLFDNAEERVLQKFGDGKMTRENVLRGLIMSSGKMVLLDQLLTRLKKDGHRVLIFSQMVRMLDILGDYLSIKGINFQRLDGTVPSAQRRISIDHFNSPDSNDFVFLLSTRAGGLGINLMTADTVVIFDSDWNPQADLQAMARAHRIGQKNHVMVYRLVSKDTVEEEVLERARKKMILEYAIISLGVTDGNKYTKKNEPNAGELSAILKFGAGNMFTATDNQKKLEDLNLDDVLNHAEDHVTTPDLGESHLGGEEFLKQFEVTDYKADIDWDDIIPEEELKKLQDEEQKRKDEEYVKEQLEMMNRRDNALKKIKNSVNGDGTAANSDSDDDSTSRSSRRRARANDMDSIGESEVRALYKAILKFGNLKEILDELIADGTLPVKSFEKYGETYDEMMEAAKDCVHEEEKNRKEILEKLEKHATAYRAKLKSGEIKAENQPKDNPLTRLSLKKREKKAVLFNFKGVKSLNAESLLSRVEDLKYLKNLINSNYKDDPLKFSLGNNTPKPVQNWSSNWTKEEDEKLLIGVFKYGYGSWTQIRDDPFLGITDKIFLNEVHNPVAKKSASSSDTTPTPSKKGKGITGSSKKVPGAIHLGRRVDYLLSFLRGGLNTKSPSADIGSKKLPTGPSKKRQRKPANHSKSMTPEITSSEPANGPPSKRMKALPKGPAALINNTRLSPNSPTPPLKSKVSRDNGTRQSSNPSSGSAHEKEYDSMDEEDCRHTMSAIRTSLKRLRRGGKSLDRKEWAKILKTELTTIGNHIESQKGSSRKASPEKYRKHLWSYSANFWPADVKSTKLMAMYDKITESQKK

For some assays here: Measured potencies and affinities stand elsewhere.

Chain of Protein translocase subunit SecA (Escherichia coli (strain K12)) (P10408 whole entry): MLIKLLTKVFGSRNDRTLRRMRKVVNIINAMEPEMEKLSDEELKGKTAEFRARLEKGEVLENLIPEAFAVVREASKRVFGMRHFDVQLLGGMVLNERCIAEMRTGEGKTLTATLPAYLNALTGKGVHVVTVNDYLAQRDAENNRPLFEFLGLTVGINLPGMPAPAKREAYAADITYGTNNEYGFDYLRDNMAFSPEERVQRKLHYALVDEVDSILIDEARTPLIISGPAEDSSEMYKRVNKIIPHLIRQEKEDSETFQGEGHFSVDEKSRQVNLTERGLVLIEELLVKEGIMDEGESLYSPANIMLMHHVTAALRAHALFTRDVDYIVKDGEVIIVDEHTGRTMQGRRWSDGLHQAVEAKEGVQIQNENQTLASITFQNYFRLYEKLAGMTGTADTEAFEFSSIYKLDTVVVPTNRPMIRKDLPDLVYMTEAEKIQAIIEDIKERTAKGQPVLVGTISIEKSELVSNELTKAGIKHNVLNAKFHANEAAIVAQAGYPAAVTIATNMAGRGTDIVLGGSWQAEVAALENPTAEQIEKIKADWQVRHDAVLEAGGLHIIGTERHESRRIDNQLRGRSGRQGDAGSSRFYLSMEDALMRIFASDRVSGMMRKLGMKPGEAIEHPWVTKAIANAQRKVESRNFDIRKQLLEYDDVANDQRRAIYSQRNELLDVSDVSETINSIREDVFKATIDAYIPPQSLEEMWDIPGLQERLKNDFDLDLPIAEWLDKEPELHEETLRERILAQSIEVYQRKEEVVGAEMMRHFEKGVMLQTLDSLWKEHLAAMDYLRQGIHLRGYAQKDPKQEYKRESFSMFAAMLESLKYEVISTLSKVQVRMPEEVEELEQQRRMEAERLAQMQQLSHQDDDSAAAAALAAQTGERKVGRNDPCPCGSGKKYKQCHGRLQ

For `COC[C@@H]1CCC[C@]12CN(Cc1cccc(C)n1)CCO2`, the Percent Effect is 2.73% in assay [1]; 4% in [2]; 3.92% in assay [3]; 0.13% in assay [4]; -3.4% in [5]; -8.45% in the assay with Trypanosoma cruzi. Moreover, the Percent Effect in assay [6] was 0.528%; in assay [7], 15.3%; in the assay listed under Homo sapiens, 9.81%; in [8], -43.1%; in assay [9] it was 2.12%; in assay [10] it was 2.56%. In assay [11], the Percent Effect is -8.43%.
Take `CCN1CCC2(CC1)CC(Nc1ncccn1)CO2` (stereo not given): the Percent Effect was -4.33% in [1]; 2.7% in assay [2]; -1.65% in assay [3]; -2.57% in [4]; 1.3% in assay [5]; 4.49% in the assay with Trypanosoma cruzi. For the same compound, the Percent Effect in assay [6] came out at 35.8%; in [7], 6.34%; in the assay listed under Homo sapiens it was 8.12%; in assay [8] it was 11.5%; in [9], 6.93%; in assay [10], 13.4%. The Percent Effect in assay [11] was -1.38%.
As to `CC[C@H](N)Cn1nc(-c2cccs2)oc1=O`, the Percent Effect in assay [1] was -1.83%; in assay [2], 9.46%; in assay [3] it was 7.37%; in assay [4], 12%; in [5], -5.1%; with Trypanosoma cruzi, -1.98%. In addition, the Percent Effect in assay [6] was -1.62%; in assay [7], 16.7%; in the assay filed under Homo sapiens it was 2.87%; in [8], 5.59%; in assay [9] it was 1.07%; in assay [10], 3.9%. Also, in assay [11], the Percent Effect was -13.2%.
For the compound `COc1c(Br)cc(Br)cc1CNC(C)Cn1cccn1` (stereo not given), the Percent Effect in assay [1] is -4.9%; in [2] it was 23.4%; in [3] it was 2.09%; in [4], 5.26%; in assay [5], -2.65%; in the assay with Trypanosoma cruzi, -10.9%. For the same compound, the Percent Effect in assay [6] was -3.56%; in [7] it was 1.01%; in the assay filed under Homo sapiens it was 35.9%; in assay [8], 15.4%; in [9], 4.85%; in [10] it was 9.76%. Moreover, the Percent Effect in assay [11] was -8.37%.
On to `O=C1CC[C@@H]2[C@@H](CCN2Cc2ccncc2)N1c1ccccc1`, for which the Percent Effect is -3.22% in [1]; -8% in assay [2]; 0.204% in assay [3]; -13.7% in [4]; 8.87% in assay [5]; -2.7% with Trypanosoma cruzi. In addition, the Percent Effect in assay [6] was 0.896%; in assay [7], 11.1%; in the assay listed under Homo sapiens it was -5.31%; in assay [8] it was -8.6%; in assay [9], 5.21%; in assay [10], 7.5%. Further, the Percent Effect in [11] is -2.91%.

(Values after ChEMBL document CHEMBL3988442, “University of Dundee, Small-Polar-MMV Screening Library” (2021).)
